Source: PubChem (National Center for Advancing Translational Sciences (NCATS))
In the library only some 19% were active in any assay of this set; here they are far more common.
KB-V1 MDR tox = KB-V1 MDR subline cytotoxicity | KB-V1 MDR cells viability, CellTiter-Glo, 72 h | Potency, µM (highest dose often 46.1 µM), actives largely listed as cytotoxic | 400,000 tested, 3.4% active | AID 1347076; also: nearly all actives have a fitted effect of over 60% in size
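Cytotoxicity via CellTiter-Glo luminescence after 72 h compound exposure at 37 degrees C. Cells: drug-selected KB-V1 line, DMEM phenol-red free plus 10% FBS. Compounds tested at multiple concentrations; normalized data fitted to concentration-effect curves.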
TDP1 cell CPT = growth inhibition of DT40 Tdp1-/-;hTDP1 cells with camptothecin (screen for TDP1 inhibitors); chicken DT40 Tdp1-/-;hTDP1 cells + 20 nM CPT, ATP luminescence, 48 h; Potency, µM (doses to about 46.2 µM), for the others: at the top dose activity change, negative = growth inhibition, hits mostly inhibitors; 420,000 tested, 12% active; AID 686979; also: nearly all actives have a fitted effect of over 55% in size
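Cell growth measured by CellTiter-Glo luminescence after a minimum 48 h, 37 C compound exposure with 20 nM CPT in Tdp1-knockout DT40 cells stably expressing hTDP1, seeded 400/well; qHTS titration format.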
HT1080 IDH1KD tx = HT-1080 IDH1 knockdown cell toxicity (counter line) | HT-1080 IDH1 knockdown viability, ATP luminescence, 48 h | Potency, µM (titrated, usually from 46.1 µM), without a hit: at the top dose activity, negative = toxicity, most hits filed as cytotoxic | 360,000 tested, 2% active | AID 686971;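 also: 0% = DMSO wells and -100% = cell-free medium wells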
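HT-1080-IDH1KD cells (IDH1 knocked down), 750/well in RPMI with 5% FBS, treated with compound 48 h at 37 degrees C. Viability by CellTiter-Glo luminescence, normalised to DMSO and no-cell wells; concentration-response curves classed.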
DT40 TDP1 no CPT = qHTS for Inhibitors of human tyrosyl-DNA phosphodiesterase 1 (TDP1): qHTS in cells in absence of CPT | DT40 Tdp1-/- hTDP1 cells, no CPT, ATP luminescence, 48 h | 420,000 tested, 15% active | AID 686978, 2013 | Potency, µM (series often up to 46.2 µM), for inactives: at the highest dose activity change, negative = growth inhibition, hits mostly inhibitors; also: nearly all actives have a fitted effect of over 55% in size
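Chicken DT40 Tdp1-/- cells stably complemented with human TDP1 were seeded at 400 cells/well with DMSO in place of 20 nM camptothecin. After compound pinning, cells grew at least 48 hr at 37 °C; viability read by CellTiter-Glo luminescence.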
HT1080-NT tox = kills 2HG-producing HT-1080-NT fibrosarcoma cells | AID 686970 | HT-1080-NT fibrosarcoma viability, CellTiter-Glo ATP luminescence, 48 h | Potency, µM (highest dose often 46.1 µM), inactives show at the top dose activity, negative = less viability, most hits filed as cytotoxic | 360,000 tested, 1.6% active;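 also: NT is the 2HG producing partner of a matched IDH1 knockdown line; 0% = DMSO-treated cells and -100% = media-only wells without cells; nearly all actives have a fitted effect of over 55% in size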
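Compounds were tested in concentration-response format on HT-1080-NT cells for 48 hours at 37 degrees C. Cell viability came from CellTiter-Glo luminescence; curves were classified by r2, response magnitude and activity.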
KB-3-1 cytotox = KB-3-1 parental cell cytotoxicity | Potency, µM (highest dose often 46.1 µM), hits mostly cytotoxic | KB-3-1 viability, CellTiter-Glo ATP luminescence, 72 h | 400,000 tested, 1.4% active; also: nearly all actives have a fitted effect of over 60% in size
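Parental KB-3-1 adenocarcinoma cells in phenol-red-free DMEM with 10% FBS were pin-treated with compounds at several concentrations, incubated 72 h at 37 °C, and viability read by CellTiter-Glo luminescence; concentration-effect curves were fitted after normalization.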
* = called active by the depositor; i = inactive; ? = inconclusive; · = not tested or not shown; ! = repeats disagree; [ ] = another dose, or the depositor's remark. Calls follow the shape of the dose curve; as a rule, active = well fitted curve in the direction sought with a large enough effect; inconclusive = small, poorly fitted or top-dose-only effect, or another doubt; inactive = no such curve, though single readings can be large; an effect the other way counts as inactive or inconclusive. Unless noted, % is scaled to controls: 0 for no effect and ±100 for the full control effect; potency is read from the fitted curve at half-maximal effect.

SMILES	KB-V1 MDR tox	TDP1 cell CPT	HT1080 IDH1KD tx	DT40 TDP1 no CPT	HT1080-NT tox	KB-3-1 cytotox
COc1cc(NC2c3ccccc3C(=O)N2Cc2ccc3c(c2)OCO3)cc(OC)c1OC (configuration not stated)	i	-7%	-4%	?	-2%	i
COc1ccc(C(=O)NCCCNC(=O)c2cccnc2)cc1Br	i	?	10µM*	-8%	?	i
CC1(OC(=O)CCc2ccccc2)C(=O)C=C2C=C(c3ccc(C#N)cc3)N(C3CCCC3)C=C2C1=O (configuration not stated)	i	23µM*	-3%	15µM*	-6%	i
COc1cc(S(=O)(=O)n2ccnc2C(C)C)ccc1Br	i	10%	·	-2%	·	i
COc1ccc(NC(=O)c2c(C)oc3ccc(O)c(CN4CCC(C)CC4)c23)cc1	i	10µM*	·	15µM*	·	i
COC(=O)C[C@@H]1CC[C@@H](NC(=O)C2CCC2)[C@@H](CO)O1	i	-7%	6%	-6%	0%	i
Oc1ccc(Nc2nc3ccccc3n3cnnc23)cc1	i	?	·	?	·	i
COc1ccc(-n2c3c(c(=O)[nH]c2=O)C(C(F)(F)F)(C(F)(F)F)N=C(CC(C)C)N3)cc1	?	-25%	-17%	-16%	4%	i
CCOc1cc(C=O)ccc1OCC(=O)NC(C)(C)C	i	1%	0%	7%	2%	i
CNCCCCc1cnc(C)c2[nH]c3ccccc3c12	·	7%[9.04 µM]	·	-22%[9.04 µM]	·	·
COc1ccc(C)cc1NC(=O)CN(c1ccccc1)S(=O)(=O)N(C)C	i	-21%	·	-27%	·	i
CC(C)Nc1ncnc2ccc(Br)cc12	?	4.1µM*	-22%	4.1µM*	-10%	i
CC1=C(C(=O)Nc2ccc(C)cc2C)C(c2ccc(C(=O)O)cc2)n2nc(SCc3ccccc3)nc2N1 (configuration not stated)	i	-3%	·	-3%	·	i
CN(CC(=O)Nc1cccc(F)c1)C(=O)c1ccc(C2SCCS2)cc1	18µM*	?	-18%	?	-5%	?
O=[N+]([O-])c1ccc(-n2nnnc2-c2ccccc2)c([N+](=O)[O-])c1	18µM*	3.7µM*	?	2.9µM*	?	i
CCN1CCN(CCC(=O)Nc2ccc(Br)cc2)CC1	i	-26%	-6%	-1%	0%	i
Cc1ccc(CNC(=O)Nc2cc(C(=O)NCc3cccc(F)c3)ccc2N2CCCC2)cc1	i	?	·	?	·	?
COc1ccc2c(c1)[nH]c1c(=O)n(CC3CCCO3)cnc12 (configuration not stated)	21µM*	1%	5%	-4%	6%	i
COc1ccc(-c2nnc(SCC(=O)Nc3ccc(F)cc3)s2)cc1	i	5%	·	-18%	·	i
CN(c1ccccc1)S(=O)(=O)c1ccc(Cl)c(C(=O)NCc2ccco2)c1	i	?	10%	?	4%	i
O=C(Nc1c(-c2ccc(Cl)cc2)[nH][nH]c1=O)c1ccc(Br)cc1	i	-15%	1%	-2%	10%	i
Cc1cc([N+](=O)[O-])nn1CC(=O)Nc1sc2c(c1C(N)=O)CCCC2	?	7%	-12%	2%	-8%	i
Cc1ccc(S(=O)(=O)CNC(=S)c2ccc3ccccc3c2)cc1	i	?	14%	18µM*	3%	i
COc1ccc(NC(=O)C2CCN(C(=O)c3ccc(OC)cc3)CC2)cc1	i	15µM*	11%	?	6%	i
CC(=O)n1cc([C@H]2C=C(C(=O)N3CCN(Cc4ccc5c(c4)OCO5)CC3)O[C@@H](OCCCCO)C2)c2ccccc21	i	16µM*	-24%	?	-18%	i
SMILES	KB-V1 MDR tox	TDP1 cell CPT	HT1080 IDH1KD tx	DT40 TDP1 no CPT	HT1080-NT tox	KB-3-1 cytotox
Cc1ccc(NC(=O)c2cccnc2C(=O)O)nc1	i	-23%	12%	-4%	8%	i
O=C(N/N=C/C=C/c1ccccc1)c1cccc(Br)c1	?	?	?	21µM*	?	i
Cc1ccc2[nH]c3c(c2c1)CCc1cn[nH]c1-3	i	?	?	23µM*	?	i
Nc1nnc(SCC(=O)Nc2cccc(F)c2)s1	i	15%	·	11%	·	i
COC(=O)c1cc(OC)c(OC)cc1NCC(=O)Nc1ccc(C)cc1	23µM*	-23%	2%	-11%	0%	i
O=C(NCc1ccc(F)cc1)c1cc(C2CCCCN2C(=O)CCCc2ccccc2)on1 (configuration not stated)	i	?	0%	23µM*	4%	i
COc1ccc(-c2ccc(CN3C(C)C(=O)N(Cc4cn(Cc5ccco5)nn4)CCS3(=O)=O)cc2)cc1 (configuration not stated)	?	21µM*	?	23µM*	-27%	?
O=C(NCC1Cc2cccc(-c3cccnc3)c2O1)c1ccc2cc[nH]c2c1 (configuration not stated)	·	2.9µM*	·	26µM*	·	·
C[n+]1ccc(/C=C/c2ccc3c(c2)OCO3)c2ccccc21	i	2%	·	-14%	·	?
CSc1nc(N2CCN(c3ccccc3)CC2)cc(N2CCN(c3ccccc3)CC2)n1	i	-1%	29%	-25%	17%	i
CC(C)n1nnnc1C1c2ccccc2C(=O)N1Cc1cccnc1 (configuration not stated)	i	-5%	?	-17%	10%	i
Cc1ccc(CNC(=O)CC(C)S(=O)(=O)c2ccc3c(c2)NC(=O)CS3)o1 (configuration not stated)	i	-33%	2%	?	-1%	i
Cc1cnc(NC(=O)C2COc3ccccc3O2)s1 (configuration not stated)	i	21µM*	-3%	?	-6%	i
